In PubChem BioAssay (NCATS):
Records with an inconclusive call do not appear. Entries that show only a call come without a potency. The source made the active and inactive calls. Calls come from the whole dose curve; as a rule, active = well fitted cell-killing curve with a large enough effect; inconclusive = small, poorly fitted or top-dose-only effect; inactive = flat fitted curve, though single readings scatter.
Potency is the fitted concentration of half-maximal effect.

Test: qHTS of pediatric cancer cell lines to identify multiple opportunities for drug repurposing: Primary screen for Rh18 cells (AID 1347102); note: nearly all actives have a fitted effect of over 65% in size
Details: Rh18 rhabdomyosarcoma viability, CellTiter-Glo luminescence, 48 h; series mostly up to 46 µM
Outline: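 Cells (500-1,000/well) rested 5 h, then received compounds for 48 h; metabolically active cells were measured by CellTiter-Glo luminescence. Final concentrations spanned up to 46 µM (MIPE, 11-point) or 0.59 nM-46 µM (NPC, 8-point) in primary screens, 11-point in follow-ups.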
With O=C(OC1C[C@H]2CC[C@@H](C1)[N+]21CCCC1)C(O)(c1ccccc1)c1ccccc1 (some centres undefined) the Potency was “inactive”.
For C=CCc1cc(OC)c(O)c(C(=O)NCCO)c1, the Potency was “inactive”.
In the case of Cc1nc(Nc2ncc(C(=O)Nc3c(C)cccc3Cl)s2)cc(N2CCN(CCO)CC2)n1, the Potency is reported as 33.5 nM (active).
For Cc1cccc(-c2[nH]ncc2-c2ccc3ncccc3n2)n1, the Potency was “inactive”.
In the case of Cc1nc(-c2ccc(OCC(C)C)c(C#N)c2)sc1C(=O)O, the Potency is reported as “inactive”.
With Oc1ccc(OCc2ccccc2)cc1 the Potency was “inactive”.
With O=C(NCCO[N+](=O)[O-])c1cccnc1 the Potency was “inactive”.
For Cc1ccc(C)c(OCCCC(C)(C)C(=O)O)c1, the Potency was “inactive”.
With CC1(C)NC(=O)N(c2ccc([N+](=O)[O-])c(C(F)(F)F)c2)C1=O the Potency was “inactive”.
With CC1(C)C(=O)N(CCN2CCC(C(=O)c3ccc(F)cc3)CC2)c2ccccc21 the Potency was “inactive”.
In the case of CCOC(=O)C1=C[C@@H](OC(CC)CC)[C@H](NC(C)=O)[C@@H](N)C1, the Potency is reported as “inactive”.
In the case of C[C@@H](N)C1CCC(C(=O)Nc2ccncc2)CC1 (some centres undefined), the Potency is reported as “inactive”.
With Cc1nccn1CC1CCc2c(c3ccccc3n2C)C1=O (centres undefined) the Potency was “inactive”.
In the case of CCOc1cc(CC(=O)N[C@@H](CC(C)C)c2ccccc2N2CCCCC2)ccc1C(=O)O, the Potency is reported as “inactive”.
In the case of Cc1cc(=O)oc2cc(O)ccc12, the Potency is reported as “inactive”.
With CC(C)Oc1ccc2c(=O)c(-c3ccccc3)coc2c1 the Potency was “inactive”.
In the case of c1ccc2[nH]c(-c3cscn3)nc2c1, the Potency is reported as “inactive”.
In the case of CNC[C@@H](O)[C@@H](O)[C@H](O)[C@H](O)CO, the Potency is reported as “inactive”.
In the case of Cc1cccc(CN2CCN(C(c3ccccc3)c3ccc(Cl)cc3)CC2)c1 (centres undefined), the Potency is reported as “inactive”.
